The source made the active and inactive calls. How the source made its calls: active means hit-call score of the fitted dose curve at least 0.9, where 1 is the maximum; inconclusive means response in the unintended direction; inactive means score below 0.9.

This experiment can be described thus: Tanguay_ZF_120hpf_MORT_legacy: (Legacy) Oregon State University Tanguay Lab 120 Hour Post-fertilization zebrafish Assay for Mortality (AID 2283633). As to the method: Tanguay_ZF_120hpf_legacy is a whole embryo, multiplexed endpoint assay using zebrafish larvae exposed for 120 hours post fertilization on a 96-well plate.Tanguay_ZF_120hpf_MORT_legacy is one of one assay component(s) measured or calculated from the Tanguay_ZF_120hpf_legacy assay. It is designed to make measurements of embryonic mortality as detected with brightfield microscopy of developing zebrafish embryos.Data from the assay component Tanguay_ZF_120hpf_MORT_legacy was analyzed into 1 assay endpoints. This assay endpoint, Tanguay_ZF_120hpf_MORT_legacy, was analyzed in the positive analysis fitting direction relative to DMSO as the negative control and baseline of activity. Using a type of viability reporter, gain-of-signal activity can be used to understand changes in developmentals as they relate to the whole embryo. To generalize the intended target to other relatable targets, this assay endpoint is annotated to the embryonic mortality intended target family, where the subfamily is embryonic mortality.
Zebrafish husbandry: Tropical 5D wild-type adult zebrafish were housed in at an approximate density of 1000 per 100 gallon tank at the Sinnhuber Aquatic Research Laboratory, Oregon State University, Corvallis, OR. Each tank was kept at standard laboratory conditions of 28C on a 14-h light/10-h dark photoperiod in fish water consisting of reverse osmosis water supplemented with a commercially available salt (Instant Ocean). Spawning funnels were placed into the tanks the night prior, and embryos were collected and staged. To increase bioavailability, the chorion was enzymatically removed using pronase (63.6mg/ml, >/= 3.5U/mg, Sigma-Aldrich: P5147) at 4 hours post fertilization (hpf) using a custom automated dechorionator.Chemical exposures: Six hpf dechorionated embryos were placed 1 embryo per well in a 96-well plate prefilled with 90 ul of EM using automated embryo placement systems (AEPS). Ten microliters of each row of dilution plate 2 was added to 2 exposure plates. The final DMSO concentration used was 0.64% (vol/vol). Thirty-two embryos were also exposed to 5uM trimethyltin chloride (positive control). Plates were sealed to prevent evaporation and foil covered to reduce light exposure and kept in a 28C incubator. Embryos were statically exposed until 120 hpf. At 24 hpf, embryos were assessed for photomotor response using a custom photomotor response analysis tool (PRAT) and for developmental toxicity endpoints (MO24: mortality at 24 hpf, DP: developmental progression, SM: spontaneous movement, and NC: notochord distortion). At 120 hpf, locomotor activity was measured using Viewpoint Zebralab and assessed for 18 endpoints. Zebrafish acquisition and analysis program (ZAAP), a custom program designed to inventory, acquire, and manage zebrafish data, was used to collect developmental endpoints as either present or absent (i.e., binary responses were recorded). If mortality occurred for an embryo (at either 24 or 120 hpf), the non-mortality endpoints were not measured.
Take `CC(C)(O)C(=O)Nc1ccc([N+](=O)[O-])c(C(F)(F)F)c1`: the compound was classed as inactive.
The same measure, in the same setting: the entry for `CC(c1ccc(O)cc1)(c1ccc(O)cc1)c1ccc(O)cc1` is “inactive”; for `Nn1cnnc1` it is “inactive”; for `Oc1ccc(Cl)cc1Cl` it is “inactive”.
Same read-out and setting: the value for `Cc1cccc(C)c1N` was “inactive”.
Consider `CC(C)C(=O)OCC(C)(C)C(OC(=O)C(C)C)C(C)C` (stereo not given), for which the AC50 is 26.2 µM (active).
With `ClC1=C(Cl)[C@]2(Cl)[C@@H]3[C@@H]4C[C@@H]([C@H]5O[C@@H]45)[C@@H]3[C@@]1(Cl)C2(Cl)Cl`, the compound was classed as inactive.
Take `O=C(O)C(F)(F)C(F)(F)C(F)(F)C(F)(F)C(F)(F)F`: the compound was called inactive.
`ClC1=C(Cl)[C@]2(Cl)[C@@H]3[C@H]4C[C@H]([C@@H]5O[C@H]45)[C@@H]3[C@@]1(Cl)C2(Cl)Cl`: the result was inactive.
For `Clc1ccc(C(c2ccccc2Cl)C(Cl)(Cl)Cl)cc1` (stereo not given), the compound was classed as inactive.
For `O=C(O)C(F)(F)C(F)(F)C(F)(F)C(F)(F)C(F)(F)C(F)(F)C(F)(F)C(F)(F)F`, the compound was called inactive.
The same measure, in the same setting: the entry for `COS(=O)(=O)OC` is “inactive”.
Take `CCCCCCCCCC[N+](C)(C)CCCCCCCCCC`: the AC50 is 13.6 µM (active).
Regarding `O=S(=O)(O)C(F)(F)C(F)(F)C(F)(F)C(F)(F)C(F)(F)C(F)(F)F`, the compound was classed as inactive.
The same measure, in the same setting: the value for `COc1ccc(O)c(C(C)(C)C)c1` was “inactive”; that for `Cc1cc(-c2ccc(N)c(C)c2)ccc1N` was “inactive”; that for `Cc1cc(O)ccc1Cl` was “inactive”.
For `CCCCCCOC(=O)c1ccccc1C(=O)OCCCCCC`, the compound was classed as inactive.
For `O=S(=O)(O)C(F)(F)C(F)(F)C(F)(F)C(F)(F)F`, the compound was classed as inactive.
Turning to `NS(=O)(=O)C(F)(F)C(F)(F)C(F)(F)C(F)(F)C(F)(F)C(F)(F)C(F)(F)C(F)(F)F`, the AC50 is 24.9 µM (active).
As for `CCCCCCCCCc1ccc(O)cc1`, the compound was called inactive.
The same measure, in the same setting: the entry for `CO/C=C(/C(=O)OC)c1ccccc1COc1cccc(C(F)(F)F)n1` is “inactive”.
In the case of `Oc1c(Cl)c(Cl)c(Cl)c(Cl)c1Cl`, the AC50 is 0.801 µM (active).
Take `O=NN(c1ccccc1)c1ccccc1`: the result was inactive.
In the case of `CCSC(=O)N(CC)C1CCCCC1`, the result was inactive.
The same measure, in the same setting: the entry for `O=C(O)C(F)(F)C(F)(F)C(F)(F)C(F)(F)C(F)(F)C(F)(F)C(F)(F)C(F)(F)C(F)(F)F` is “inactive”.
Same read-out and setting: the value for `C[C@]12CCC(=O)C=C1CC[C@@H]1[C@@H]2CC[C@@]2(C)[C@H]1CC[C@]2(C)O` was “inactive”.
For `CCC(C)c1cc([N+](=O)[O-])cc([N+](=O)[O-])c1O` (stereo not given), the AC50 is 0.462 µM (active).
Turning to `CCCCCCCCOC(=O)c1ccccc1C(=O)OCCCCCCCC`, the result was inactive.
`CCC(C)(c1ccc(O)cc1)c1ccc(O)cc1`: the AC50 was 36.9 µM (active).
On to `Cc1cc2c3c(c1)C(c1ccccc1)=N[C@@H](NC(=O)c1ccncc1)C(=O)N3CC2`, for which the result was inactive.
On the same count and under the same terms, the entry for `C=CC(=O)NCNC(=O)C=C` is “inactive”.
As for `CC1=C2C[C@H]3[C@@H](CC=C4C[C@@H](O)CC[C@@]43C)[C@@H]2CC[C@]12O[C@@H]1C[C@H](C)CN[C@H]1[C@H]2C`, the outcome was inactive.
Still for that read-out and setting: the entry for `ClC(Cl)=C(c1ccc(Cl)cc1)c1ccc(Cl)cc1` is “inactive”; for `C[C@]12CCC(=O)C=C1CC[C@@H]1[C@@H]2CC[C@]2(C)C(=O)CC[C@@H]12` it is “inactive”; for `c1ccc(-c2ccccc2)cc1` it is “inactive”.
For the compound `Oc1ccc(C(c2ccc(O)cc2)(C(F)(F)F)C(F)(F)F)cc1`, the AC50 is 33 µM (active).
`CCOP(=S)(OCC)SCSC(C)(C)C`: the outcome was inactive.
`Cc1ccc(O)c(C)c1`: the result was inactive.
Still for that read-out and setting: the value for `CCCN(CCC)N=O` was “inactive”.

Source of the values: PubChem BioAssay (EPA / NIEHS).
